In PubChem BioAssay AID1721 (National Center for Advancing Translational Sciences (NCATS), 2009):
Hit rate of the full screen: of about 290,000 compounds, about 1,100 (0.38%) were called active. Entries that show only a call come without a potency. Calls follow the shape of the dose curve; as a rule, active = well fitted inhibition curve with a large enough effect; inconclusive = small, poorly fitted or top-dose-only effect, or another doubt; inactive = no such curve, though single readings can be large or run the other way. The sample as a whole holds a higher share of actives than the screen did.

Target: Pyruvate kinase (Leishmania mexicana) (UniProt Q27686)
Sequence (Q27686 whole entry, looked up): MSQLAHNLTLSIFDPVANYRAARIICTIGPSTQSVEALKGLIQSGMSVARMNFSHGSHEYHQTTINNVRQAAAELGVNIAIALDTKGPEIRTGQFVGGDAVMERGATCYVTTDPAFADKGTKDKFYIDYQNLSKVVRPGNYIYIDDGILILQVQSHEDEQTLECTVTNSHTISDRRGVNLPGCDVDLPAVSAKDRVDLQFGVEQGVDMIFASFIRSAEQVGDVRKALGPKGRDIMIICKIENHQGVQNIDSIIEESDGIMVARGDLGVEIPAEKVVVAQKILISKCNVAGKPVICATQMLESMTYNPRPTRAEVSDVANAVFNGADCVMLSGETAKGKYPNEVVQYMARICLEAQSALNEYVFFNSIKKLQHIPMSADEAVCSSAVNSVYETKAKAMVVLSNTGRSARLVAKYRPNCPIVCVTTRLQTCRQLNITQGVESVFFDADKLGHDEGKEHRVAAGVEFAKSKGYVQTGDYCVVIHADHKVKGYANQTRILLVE
Assay: qHTS Assay for Inhibitors of Leishmania Mexicana Pyruvate Kinase (LmPK)
Conditions: purified LmPK, Kinase-Glo ATP luminescence, 1 h; series mostly up to 57.5 µM
From the text: NIH Chemical Genomics Center [NCGC] Malcolm Walkinshaw, Hugh Morgan, Linda Gilmore University of Edinburgh, UK MLPCN Grant: 1 R03 MH085697-01 NCGC Assay Overview: Pyruvate kinase (L. Mexicana) (LmPK) enzyme was supplied as a highly purified (>95% pure) sulphate-free preparation from University of Edinburgh, UK and assayed for its ability to generate ATP from ADP using phosphoenolpyruvate (PEP) as a substrate. ATP generation was detected in a coupled reaction by luciferase-mediated luminescence, an ATP-dependent process. […] The enzyme was assayed at an intermediate level of activity to screen for both inhibitors and activators.
NCGC Assay Protocol Summary: Three uL of enzyme mix (kept on ice) in assay buffer (50 mM Imidazole pH7.2, 50 mM KCl, 7 mM MgCl2, 0.01% Tween 20, 0.05% BSA) containing PEP (0.5 mM final concentration) and LmPK (0.1 nM final concentration) was dispensed into white solid bottom 1,536 well microtiter plates. 23 nL of compound were delivered by a pin tool and 1 uL of ADP mix in assay buffer (r.t; 0.1 mM final ADP concentration) was added. Plates were incubated at room temperature for 1 hour. Two uL of detection mix (Kinase-Glo, Promega; at 4 degree Celsius protected from light) was added and luminescence read by a ViewLux (Perkin Elmer) at 1 second exposure/plate. Data were normalized to the uninhibited and AC100 inhibition (no enzyme). To monitor activation, the first column contained a five-fold concentration of LmPK (0.5 nM).
Potency is read from the fitted curve at half-maximal effect.

Row | SMILES | Potency | activity change, negative = inhibition
1 | COc1ccc(-c2cn3cccnc3n2)cc1 | inactive | –
2 | O=C(COc1ccc(S(=O)(=O)Nc2cccc(C(F)(F)F)c2)cc1)N1CCOCC1 | inactive | –
3 | O=C(O)c1ccc(-n2nc(-c3ccccc3)c3ccccc3c2=O)cc1 | inactive | –
4 | O=C(c1ccc(F)cc1)n1c(=S)nc2ccccn21 | 5.01 µM (active) | –
5 | O=C(Nc1nnc(C2CC2)s1)c1ccccn1 | 25.1 µM (active) | –
6 | Cc1cc(CN(C)C(=O)c2cc(COc3ccc(C)c(C)c3)on2)n[nH]1 | inactive | –
7 | CC1CCC(NC(=O)CN(C)S(=O)(=O)c2ccc3c(c2)c(=O)n(C)c(=O)n3C)CC1 (stereo unspecified) | inactive | –
8 | COc1ccc(-n2c(-c3ccc(OC)c(OC)c3)n[nH]c2=S)cc1 | 20 µM (active) | –
9 | O=C(Cn1c(=S)nc2ccccn21)N1CCc2ccccc2C1 | inactive | –
10 | Cc1occc1C(=O)Nc1nnc(-c2ccncc2)s1 | inactive | –
11 | Cc1cc(-c2n[nH]c(=S)n2/N=C/c2ccco2)n[nH]1 | inactive | –
12 | COc1ccc(C(=O)C[n+]2ccc(N)c(C)c2C)cc1 | 7.94 µM (active) | –
13 | Cc1cc(C)c(OCC(=O)N(Cc2cccs2)C2CCS(=O)(=O)C2)c(C)c1 (stereo unspecified) | inactive | –
14 | CC(=O)Nc1ccc(NS(=O)(=O)c2ccc3c(c2)NC(=O)CC(=O)N3)cc1 | inactive | –
15 | O=C(CN1CCCCCC1)Nc1ccc(Br)cc1[N+](=O)[O-] | inactive | –
16 | COc1cccc(C(=O)NNC(=O)c2cccc(F)c2)c1 | inactive | –
17 | COc1ccc(Br)cc1C(=O)NC(=S)Nc1cc(-c2nc3ccccc3[nH]2)ccc1C | inactive | –
18 | COc1ccccc1CC(=O)Nc1ccc(F)cc1F | inactive | –
19 | Cc1onc(C(=O)Nc2ccc3c(c2)OCO3)c1[N+](=O)[O-] | inactive | –
20 | C[C@H](NC(=O)C1CCN(S(=O)(=O)c2ccccc2)CC1)C(=O)NCc1ccccc1 | inactive | –
21 | O=c1oc2ccccc2cc1-c1csc(Nc2ccc(O)cc2)n1 | inactive | –
22 | COc1ccccc1-n1c(-c2cc(-c3ccco3)[nH]n2)n[nH]c1=S | 3.55 µM (active) | –
23 | C[C@@H](NC(=O)OC(C)(C)C)c1nnc(S(=O)(=O)Cc2ccccc2)o1 | inactive | –

Row | SMILES | Potency | activity change, negative = inhibition
24 | CCC1CCCCN1CCCNC(=O)c1cc2c(Cl)nc3ccccc3c2s1 (stereo unspecified) | inactive | –
25 | CC1CC(C)CN(CCOc2cccc3ccccc23)C1 (stereo unspecified) | inactive | –
26 | CCCCCC(=O)NC(=S)NNC(=O)c1ccc([N+](=O)[O-])cc1 | 31.6 µM (active) | –
27 | COc1cccc(C(=O)Nc2ccc(N3CCN(C(=O)c4ccco4)CC3)cc2)c1 | inactive | –
28 | COc1cccc(C(=O)Nc2ccc(N3CCCC3)cc2)c1 | 14.1 µM (active) | –
29 | COCCc1nn2c(=O)cc(COC(=O)c3cc(OC)c(OC)c(OC)c3)nc2s1 | inactive | –
30 | Cc1cccc(N2CCN(S(=O)(=O)c3ccc4[nH]c(=O)c(=O)[nH]c4c3)CC2C)c1 (stereo unspecified) | inactive | –
31 | COc1cccc(NC(=O)COc2cc(C)cc3oc(=O)cc(C)c23)c1 | inactive | –
32 | CC(=O)Oc1ccccc1C(=O)Nc1ncc([N+](=O)[O-])s1 | 12.6 µM (active) | –
33 | CN1CCN(c2ccc(NC(=O)c3ccccc3)cc2)CC1 | inactive | –
34 | CCCn1c(C(C)Nc2nc(-c3ccc(C)cc3)cs2)nc2cc(Cl)c(N3CCCCC3)cc21 (stereo unspecified) | inactive | –
35 | CC(=O)C1=C(O)C(=O)N(c2ccc(Br)cc2)C1c1ccc([N+](=O)[O-])cc1 (stereo unspecified) | inactive | –
36 | COc1ccc(C(=O)Nc2ccc(F)cc2F)cc1 | 14.1 µM (active) | –
37 | COc1ccc(CCNCc2c(-c3ccccc3)n(C)c3ccccc23)cc1 | inactive | –
38 | COc1cccc(CNC(=O)C2CCCN(S(=O)(=O)N3CC(C)CC(C)C3)C2)c1 (stereo unspecified) | inactive | –
39 | COc1cc(C(=O)N/C(=C\c2cn(C)c3ccccc23)C(=O)N2CCOCC2)cc(OC)c1OC | inactive | –
40 | O=C1Nc2ccc(Br)cc2/C1=N/N=C/C1=C(N2CCOCC2)C(=C\c2ccccc2)/CC1 | 14.1 µM (active) | –
41 | S=c1[nH]nc(-c2cc(-c3ccsc3)n[nH]2)n1-c1ccccc1 | 10 µM (active) | –
42 | C[C@H]1Cc2c(-c3ccccc3)nc3c(c2CO1)CN(S(=O)(=O)c1ccc(Cl)c2nonc12)CC3 | – | 1.27% [at 11.5 µM] (inactive)
43 | N/C(=N\OC(=O)c1cc(-c2ccccc2)nc2ccccc12)c1ccncc1 | inactive | –
44 | COC(=O)c1ccc2c(C(C)(C)O)c(C(C)(C)O)[nH]c2c1 | inactive | –
45 | COc1ccc(-c2n[nH]c(C)c2-c2ccc(OC)c(OC)c2)c(O)c1 | inactive | –
46 | O=C(Cc1cccs1)Nc1nnc(C2CC2)s1 | inactive | –

Row | SMILES | Potency | activity change, negative = inhibition
47 | COc1ccccc1Cc1nc(-c2ccc(C)cc2)no1 | inactive | –
48 | O=C(Nc1nnc(C2=COCCO2)o1)c1ccc([N+](=O)[O-])s1 | inactive | –
49 | Cc1ccc(S(=O)(=O)N/N=C(\c2ccccc2)C2CC2)cc1 | inactive | –
50 | CCN(CC)S(=O)(=O)c1ccc(-c2cn3ccc(C)cc3n2)cc1 | inactive | –
51 | S=c1[nH]ccn1-c1ccc(Cl)cc1 | 25.1 µM (active) | –
52 | COC(=O)C(C)n1cnc2c(nnn2-c2ccc(F)cc2)c1=O (stereo unspecified) | inactive | –
53 | O=C(Nc1cccc(-c2nc3ccccc3[nH]2)c1)c1ccc(C(=O)Nc2cccc(-c3nc4ccccc4[nH]3)c2)cc1 | inactive | –
54 | Cn1cc([N+](=O)[O-])c(C(=O)Nc2cnn(Cc3ccc(F)cc3)c2)n1 | inactive | –
55 | CCOc1cccc(/C=C/c2ccc3ccccc3n2)c1OC(C)=O | inactive | –
56 | Cc1cnc(NC(=O)c2ccc(Cl)nc2)s1 | inactive | –
57 | COc1cc(SC)ccc1C(=O)Nc1cc(C)ccn1 | inactive | –
58 | COc1ccc(C(=O)/C=C/Nc2ccccn2)cc1 | 12.6 µM (active) | –
59 | CCn1c(SCC(=O)NC2CCCC2)nnc1-c1ccoc1C | inactive | –
60 | COc1cccc(/C=C/c2ccc3ccccc3n2)c1OC(C)=O | 25.1 µM (active) | –
61 | O=C(NC(=S)NC1CCS(=O)(=O)C1)c1cccc([N+](=O)[O-])c1 (stereo unspecified) | inactive | –
62 | C=CCNc1nc(N)c([N+](=O)[O-])c(NC2CCCCC2)n1 | inactive | –
63 | CN(C)N1C(N)=C(C#N)C(c2ccc(Br)cc2)C2=C1CCCC2=O (stereo unspecified) | inactive | –
64 | COc1ccccc1-n1cn[nH]c1=S | inactive | –
65 | CC1(C)Cc2c(sc(NC(=O)C(=O)N3CCOCC3)c2C#N)CO1 | inactive | –
66 | Cn1c(-c2ccco2)nc2cc3ccccc3cc21 | 12.6 µM (active) | –
67 | COc1cc(SC)ccc1C(=O)NCCOc1ccccc1Cl | inactive | –
68 | COc1ccc(S(=O)(=O)NCCOc2ccccc2)cc1F | inactive | –
69 | CN(C)C(=O)Cn1c(=O)n(S(=O)(=O)c2ccccc2)c2ccccc21 | inactive | –

Row | SMILES | Potency | activity change, negative = inhibition
70 | Cc1cc(C2=NNC(=Nc3ccc(S(=O)(=O)N4CCOCC4)cc3)SC2)c(C)n1CC1CCCO1 (stereo unspecified) | inactive | –
71 | O=C(C1CCCN(S(=O)(=O)c2ccccc2)C1)N1CCN(c2ccc(F)cc2)CC1 (stereo unspecified) | inactive | –
72 | CCCn1c(C2CCCN2c2nc(-c3ccc(OC)cc3)cs2)nc2ccccc21 (stereo unspecified) | inactive | –
73 | CC(C)(C)C1C/C(=C/c2ccco2)C(=O)/C(=C/c2ccco2)C1 (stereo unspecified) | inactive | –
74 | Cc1cc(C(=O)N/N=C/c2ccc(O)c([N+](=O)[O-])c2)c(C)n1-c1ccc(F)cc1 | inactive | –
75 | CSCCC(NS(=O)(=O)c1ccccc1F)C(=O)N1CC=C(c2ccccc2)CC1 (stereo unspecified) | inactive | –
76 | CCCNC(=O)CCc1c(C)nc2c(c(C)nn2-c2ccc(C)cc2)c1C | inactive | –
77 | O=C(O)C1CCCN1C1=NS(=O)(=O)c2ccccc21 (stereo unspecified) | inactive | –
78 | CCOc1ccc(C2NC(=S)NC3=C2CCc2ccccc23)cc1 (stereo unspecified) | inactive | –
79 | Cn1cccc1-c1nc2ccccc2n1C | inactive | –
80 | COc1ccc(OC)c(-n2c(-c3ccn[nH]3)n[nH]c2=S)c1 | 20 µM (active) | –
81 | c1ccc2[nH]c(-c3nc4ccccc4[nH]3)nc2c1 | 8.91 µM (active) | –
82 | C(=N\N1CCN(c2ccccn2)CC1)/C1=C(N2CCOCC2)C(=C/c2ccccc2)/CC1 | inactive | –
83 | Cc1ccc(CN2CCN(c3ncccn3)CC2)c(C)c1 | inactive | –
84 | COc1ccc(OCc2n[nH]c(=S)n2N)cc1 | inactive | –
85 | Cc1ccccc1Cn1c(=O)[nH]c2ccccc21 | inactive | –
86 | Cc1cc(NC(=O)c2ccc(F)cc2)ccc1NC(=O)c1ccco1 | inactive | –
87 | Cc1cnc(NC(=O)c2ccccn2)s1 | 15.8 µM (active) | –
88 | O=C(CN1C(=O)c2ccccc2C1=O)NCc1ccc(C(=O)O)cc1 | inactive | –
89 | CC(=O)NC1=NN(C(C)=O)C(C)(c2ccc(Cl)s2)S1 (stereo unspecified) | inactive | –
90 | Cc1ccc(NS(=O)(=O)c2c(C)[nH]c(C)c2C(=O)N2CCCCC2)c(C)c1 | inactive | –
91 | O=C(Nc1nnc(C2CC2)s1)c1cc(Cl)sc1Cl | inactive | –
92 | O=C(Nc1ncc([N+](=O)[O-])s1)C1COc2ccccc2O1 (stereo unspecified) | inactive | –

Row | SMILES | Potency | activity change, negative = inhibition
93 | CCOC(=O)C1CCN(C(=O)C2CCCN(S(=O)(=O)c3ccc(OC)c(Cl)c3)C2)CC1 (stereo unspecified) | inactive | –
94 | Cc1occc1C(=O)Nc1cccc(Cn2cccn2)c1 | inactive | –
95 | Cc1nc2cc3c(cc2s1)OCO3 | inactive | –
96 | S=c1[nH]nc(-c2ccc(Cl)cc2)n1CC1CCCO1 (stereo unspecified) | inactive | –
97 | N=c1oc2ccccc2cc1C(=O)NCc1ccccc1 | inactive | –
98 | CCOC(=O)c1cc(S(=O)(=O)NCCc2ccc(OC)c(OC)c2)cn1C | inactive | –
99 | O=C(C[n+]1ccccc1)N/N=C/c1ccc(O)cc1 | inactive | –
100 | COc1ccccc1OCc1nc2ccccc2s1 | 15.8 µM (active) | –
101 | COc1cnc(-c2ccccn2)nc1Oc1ccc(C(C)(C)C)cc1 | inactive | –
102 | O=C(Nc1ccccc1)c1ccc2c(c1)OCCCO2 | inactive | –
103 | c1ccc(-c2noc(-c3cccs3)n2)nc1 | 11.2 µM (active) | –
104 | CCOc1ccccc1NS(=O)(=O)c1cc2c3c(c1)C(C)C(=O)N3CCC2 (stereo unspecified) | inactive | –
105 | COc1ccc(-c2ccc(OC(=O)NC3CCS(=O)(=O)C3)cc2)cc1 (stereo unspecified) | inactive | –
106 | COc1cc(C(C)=O)ccc1OC(=O)CN1C(=O)c2ccccc2C1=O | inactive | –
107 | COc1ccc(NC(=O)C(CC(C)C)NC(=O)C2CCC(C)CC2)cc1 (stereo unspecified) | inactive | –
108 | COc1ccc2oc(=O)c(C(=O)N3CCCC3)cc2c1 | inactive | –
109 | COc1ccc(S(=O)(=O)NCCCCOc2ccc(Cl)cc2)cc1 | inactive | –
110 | c1ccc(-c2cc(-c3ccccc3)[nH]n2)cc1 | inactive | –
111 | O=C(NCc1ccccc1Cl)C1CCN(c2ncnc3c2nc2n3CCCCC2)CC1 | inactive | –
